Results published in PubChem BioAssay.

Experiment: P. aeruginosa biofilm formation inhibitors, primary screen, PAO1 strain, BacTiter-Glo luminescence, LB-PBS (AID 1144)
Conditions: 12 h, higher = more signal; call rule not given here

z-score, inactive:
[N-]=[N+]=NCc1ccccc1[C@H]1OC(c2ccc(OCCCO)cc2)=N[C@@]1(Cc1ccccc1N=[N+]=[N-])C(N)=O -1.13, C=CC[C@]1(C(=O)NCC(O)CO)N=C(c2ccc(OCCCO)cc2)O[C@H]1c1ccccc1CN=[N+]=[N-] (some centres not stated) 0.381, C[C@]1(C(=O)NC2CC2)c2ccccc2C(=O)N(Cc2cc(F)cc(C(F)(F)F)c2)[C@H]1c1ccc(CO)cc1 -1.05, CC(C)N1CC=CC23O[C@@H]4/C=C\CCCOC(=O)C4[C@H]2C(=O)N(C(C)CO)[C@@H]3C1=O (some centres not stated) -2.11, CCOC(=O)C[C@H]1[C@H](OC(=O)c2ccccc2-c2ccccc2)[C@@H](NC(=O)CC(C)C)c2cc(OCCCO)ccc2N1C(=O)c1ccccc1 -0.829, CN(C)CCCCNC(=O)[C@H]1C[C@H]2C(=O)N[C@@H](CCCCN(C)C)C(=O)N2[C@H]1c1ccc(O)cc1 -0.889, CC(CO)N1C(=O)[C@@H]2[C@H]3C(=O)OCC=C[C@H]3OC23C=CCN(c2ccc4ccccc4c2)C(=O)[C@@H]13 (some centres not stated) 1.19, CC(C)N1C(=O)[C@@]2(Cc3ccccc31)c1ccccc1C(=O)N(Cc1ccccc1)[C@H]2c1ccc(CO)cc1 0.0609, CCOC(=O)C1=CC[C@@H](c2ccccc2)N(S(=O)(=O)c2ccc(C)cc2)[C@@H]1C#N -0.232, COc1ccc([Si](C)(C)[C@@H]2[C@@H](CC(=O)N(CCO)Cc3ccccc3)O[C@]3(C(=O)N(Cc4cccc(I)c4)c4ccccc43)[C@H]2C)cc1 0.191, CO[C@H]1O[C@H](CO)[C@@H](OC(=O)CCc2ccccc2)[C@@H]2OC(=O)[C@@H](Cc3ccc4ccccc4c3)C/C=C/C[C@H](Cc3ccc4ccccc4c3)C(=O)O[C@@H]12 -0.302, O=C1O[C@H](c2ccccc2)[C@H](c2ccccc2)N2[C@H]1[C@@H](C(=O)O)[C@]1(C(=O)Nc3ccccc31)[C@H]2c1ccc(OCCO)cc1 -0.369, O=C1c2ccccc2[C@@]2(Cc3ccccc3N(CC(F)(F)F)C2=O)[C@H](c2ccc(CO)cc2)N1Cc1ccccc1 -0.692, COCCCNC(=O)[C@@]1(Cc2ccccc2I)c2ccccc2C(=O)N(C2CCCCC2)[C@H]1c1ccc(CO)cc1 -1.54, COCCOC(=O)N1C(=O)[C@@]2(c3cc(C#CC4(O)CCCCCC4)ccc31)[C@H](C(N)=O)[C@H]1C(=O)O[C@H](c3ccccc3)[C@H](c3ccccc3)N1[C@@H]2c1ccc(OCCO)cc1 -0.295, CCCNC(=O)[C@@]1(Sc2ccc(C)cc2)CC(=O)N(Cc2cc(C(F)(F)F)cc(C(F)(F)F)c2)[C@@H]1c1ccc(CO)cc1 0.503, C=C(CCCC)/C(=C/C[C@@H](OC(C)=O)c1cccc(OCCO)c1)c1cc(C(=O)OC)ccc1OC 0.198, Cc1cccc([C@H]2C[C@H]3C(Br)=C[C@@]2(CO)C(=O)[C@]32CO2)c1 -0.53, CCCCN1CC=CC23O[C@@H]4/C=C\CCCOC(=O)C4[C@H]2C(=O)N(CCCCCCO)[C@@H]3C1=O (some centres not stated) -1.2, C=CCNC(=O)[C@@H]1[C@H]2C(=O)O[C@H](c3ccccc3)[C@H](c3ccccc3)N2[C@H](c2ccc(OCCO)cc2)[C@@]12C(=O)N(C(=O)OCCOC)c1ccccc12 -0.328, COc1ccc(C(=O)Nc2ccc(CN3C(=O)[C@]4(O[C@H](CC(=O)N(CCO)Cc5ccccc5)[C@@H]([Si](C)(C)c5ccc(OC)cc5)[C@@H]4C)c4ccccc43)cc2)cc1 0.52, COC(=O)Cn1c(C(=O)N(C)C)cc2c1C[C@H]1CN(C(=O)c3ccccc3)[C@@](Cc3ccccc3)(C(=O)OC)[C@@H]21 -0.334, CO[C@H]1O[C@H](CO)[C@@H](OC(=O)Nc2cccc(F)c2)[C@H](OC(=O)Nc2ccc3c(c2)OCO3)[C@@H]1OC(=O)Nc1ccc2c(c1)OCO2 0.221, COC(=O)[C@@]1(Cc2ccc(F)cc2)[C@H]2c3cc(C(=O)N(C)C)n(Cc4cccc5ccccc45)c3C[C@H]2CN1C(=O)c1ccccc1 0.529, CCOC(=O)C[C@H]1[C@H](OC(=O)Cc2ccc3c(c2)OCO3)[C@@H](NC(=O)CC(C)C)c2cc(OCCCO)ccc2N1C(=O)c1ccc2ccccc2n1 0.0536, O=C1O[C@H](c2ccccc2)[C@H](c2ccccc2)N2[C@H]1[C@@H](C(=O)N1CCN(c3ncccn3)CC1)[C@]1(C(=O)Nc3ccc(C#CC4(O)CCCCCC4)cc31)[C@H]2c1ccc(O)cc1 -0.759, COC(=O)C[C@H]1O[C@]2(C(=O)N(C)c3ccccc32)[C@@H](C)[C@@H]1[Si](C)(C)c1ccccc1 0.115
